Results taken from PubChem BioAssay (EPA / NIEHS).
The source made the active and inactive calls. How the source made its calls: active means hit-call score of the fitted dose curve at least 0.9, where 1 is the maximum; inactive means score below 0.9.

How the values were obtained:
[1] = read-out: Human Leukocyte Antigen - DR isotype (HLADR), HLA-DRA (gene 3122); experiment: BSK_CASM3C_HLADR: BioMAP Diversity Plus: CASM3C Assay for Human Leukocyte Antigen - DR isotype (HLADR) Biomarker Activity (AID 2283043); conditions: primary human coronary artery smooth muscle cells; actives raise or lower the signal;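 further: cell-surface HLA-DR protein level quantified by ELISA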
[2] = read-out: Macrophage colony-stimulating factor (MCSF), CSF1 (gene 1435); experiment: BSK_CASM3C_MCSF: BioMAP Diversity Plus: CASM3C Assay for Macrophage colony-stimulating factor (MCSF) Biomarker Activity (AID 2283044); conditions: primary human coronary artery smooth muscle cells; actives raise or lower the signal;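 further: M-CSF protein amount quantified by ELISA after 24 h exposure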
[3] = read-out: Low-density lipoprotein receptor (LDLR), LDLR (gene 3949); experiment: BSK_CASM3C_LDLR: BioMAP Diversity Plus: CASM3C Assay for Low-density lipoprotein receptor (LDLR) Biomarker Activity (AID 2283045); conditions: primary human coronary artery smooth muscle cells; actives raise or lower the signal;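 further: LDLR protein level on the cell surface quantified by ELISA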
[4] = read-out: Monocyte Chemoattractant Protein-1 (MCP1), CCL2 (gene 6347); experiment: BSK_CASM3C_MCP1: BioMAP Diversity Plus: CASM3C Assay for Monocyte Chemoattractant Protein-1 (MCP1) Biomarker Activity (AID 2283046); conditions: primary human coronary artery smooth muscle cells; actives raise or lower the signal;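 further: MCP-1 level quantified by ELISA 24 h after dosing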
[5] = BSK_CASM3C_Proliferation: Cell Proliferation Assessment in the BioMAP Diversity Plus: CASM3C Assay (AID 2283047); conditions: primary human coronary artery smooth muscle cells;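 further: sulforhodamine B total protein stain as relative cell number at 560 nm; sub-confluent cells exposed 48 h before staining; fitted both ways against DMSO so gain or loss of cell number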
[6] = read-out: Monokine induced gamma interferon (MIG), CXCL9 (gene 4283); experiment: BSK_CASM3C_MIG: BioMAP Diversity Plus: CASM3C Assay for Monokine induced gamma interferon (MIG) Biomarker Activity (AID 2283048); conditions: primary human coronary artery smooth muscle cells; actives raise or lower the signal;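 further: MIG protein level measured by ELISA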
[7] = read-out: serum amyloid A (SAA), SAA1 (gene 6288); experiment: BSK_CASM3C_SAA: BioMAP Diversity Plus: CASM3C Assay for serum amyloid A (SAA) Biomarker Activity (AID 2283049); conditions: primary human coronary artery smooth muscle cells; actives raise or lower the signal;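 further: SAA protein level quantified by ELISA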
[8] = BSK_CASM3C_SRB: Viability Assessment in the BioMAP Diversity Plus: CASM3C Assay (AID 2283050); conditions: primary human coronary artery smooth muscle cells;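 further: cells exposed to compound for 24 h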
[9] = read-out: Thrombomodulin, THBD (gene 7056); experiment: BSK_CASM3C_Thrombomodulin: BioMAP Diversity Plus: CASM3C Assay for Thrombomodulin Biomarker Activity (AID 2283051); conditions: primary human coronary artery smooth muscle cells; actives raise or lower the signal;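 further: thrombomodulin protein level measured by ELISA 24 h after dosing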
[10] = read-out: Tissue Factor, F3 (gene 2152); experiment: BSK_CASM3C_TissueFactor: BioMAP Diversity Plus: CASM3C Assay for Tissue Factor Biomarker Activity (AID 2283052); conditions: primary human coronary artery smooth muscle cells; actives raise or lower the signal;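 further: cell surface tissue factor protein level read by ELISA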
[11] = read-out: Interferon-gamma inducible Protein 10 (IP10), CXCL10 (gene 3627); experiment: BSK_hDFCGF_IP10: BioMAP Diversity Plus: hDFCGF Assay for Interferon-gamma inducible Protein 10 (IP10) Biomarker Activity (AID 2283053); conditions: primary human foreskin fibroblasts; actives raise or lower the signal
How it was run: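 Primary human foreskin fibroblasts exposed to chemicals for 24 h. IP-10 measured by ELISA; changes fitted bidirectionally against DMSO baseline.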

[12] = read-out: Urokinase-type plasminogen activator receptor (uPAR), PLAUR (gene 5329); experiment: BSK_CASM3C_uPAR: BioMAP Diversity Plus: CASM3C Assay for Urokinase-type plasminogen activator receptor (uPAR) Biomarker Activity (AID 2283054); conditions: primary human coronary artery smooth muscle cells; actives raise or lower the signal;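 further: cell-surface uPAR protein level quantified by ELISA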
[13] = read-out: Vascular cell adhesion molecule 1 (VCAM1), VCAM1 (gene 7412); experiment: BSK_CASM3C_VCAM1: BioMAP Diversity Plus: CASM3C Assay for Vascular cell adhesion molecule 1 (VCAM1) Biomarker Activity (AID 2283055); conditions: primary human coronary artery smooth muscle cells; actives raise or lower the signal;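 further: VCAM-1 protein level quantified by ELISA on the cells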
[14] = read-out: Collagen III, COL3A1 (gene 1281); experiment: BSK_hDFCGF_CollagenIII: BioMAP Diversity Plus: hDFCGF Assay for Collagen III Biomarker Activity (AID 2283056); conditions: primary human foreskin fibroblasts; actives raise or lower the signal
How it was run: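 Human foreskin fibroblast primary cultures sampled 24 h after dosing; Collagen III quantified by ELISA. Signal fitted bidirectionally against DMSO baseline.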

[15] = read-out: Epidermal growth factor receptor (EGFR), EGFR (gene 1956); experiment: BSK_hDFCGF_EGFR: BioMAP Diversity Plus: hDFCGF Assay for Epidermal growth factor receptor (EGFR) Biomarker Activity (AID 2283057); conditions: primary human foreskin fibroblasts; actives raise or lower the signal
How it was run: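 Primary human foreskin fibroblasts (hDFCGF system), sampled 24 h after dosing; EGFR quantified by ELISA. Bidirectional fit relative to DMSO baseline; SRB total-protein staining in parallel cultures for cytotoxicity.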

[16] = read-out: Interleukin-8 (IL8), CXCL8 (gene 3576); experiment: BSK_hDFCGF_IL8: BioMAP Diversity Plus: hDFCGF Assay for Interleukin-8 (IL8) Biomarker Activity (AID 2283058); conditions: primary human foreskin fibroblasts; actives raise or lower the signal
How it was run: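 Primary human foreskin fibroblasts (hDFCGF system) dosed with chemical; IL-8 measured by ELISA 24 hours later. Bidirectional curve fitting relative to DMSO baseline; cytotoxicity tracked in parallel cultures by SRB total protein staining.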

[17] = BSK_hDFCGF_Proliferation: Cell Proliferation Assessment in the BioMAP Diversity Plus: hDFCGF Assay (AID 2283059); conditions: primary human foreskin fibroblasts;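 further: curves fitted for both rise and fall of signal versus DMSO baseline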
How it was run: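 Steps: dose primary human dermal fibroblasts (foreskin); […] fix in 10% TCA; stain with 0.1% SRB; read 560 nm; fit gain or loss of signal against DMSO.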

[18] = read-out: Macrophage colony-stimulating factor (MCSF), CSF1 (gene 1435); experiment: BSK_hDFCGF_MCSF: BioMAP Diversity Plus: hDFCGF Assay for Macrophage colony-stimulating factor (MCSF) Biomarker Activity (AID 2283060); conditions: primary human foreskin fibroblasts; actives raise or lower the signal
How it was run: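 Human foreskin fibroblast primary cultures; M-CSF measured by ELISA 24 hours after chemical dosing. Bidirectional fitting relative to DMSO, with overt cytotoxicity tracked by parallel SRB total-protein staining (0.1% SRB, 10% TCA fixation, 560 nm).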

[19] = BSK_hDFCGF_SRB: Viability Assessment in the BioMAP Diversity Plus: hDFCGF Assay (AID 2283061); conditions: primary human foreskin fibroblasts;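 further: cells exposed to compound for 24 h before the read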
How it was run: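 Human foreskin fibroblasts in 96-well plates were treated 24 h. Total protein was measured by 0.1% SRB staining after 10% TCA fixation, read at 560 nm. Data were fitted bidirectionally against DMSO.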

[20] = read-out: TIMP metallopeptidase inhibitor 1 (TIMP1), TIMP1 (gene 7076); experiment: BSK_hDFCGF_TIMP1: BioMAP Diversity Plus: hDFCGF Assay for TIMP metallopeptidase inhibitor 1 (TIMP1) Biomarker Activity (AID 2283062); conditions: primary human foreskin fibroblasts; actives raise or lower the signal
How it was run: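 Human foreskin fibroblast primary cultures dosed for 24 h; secreted/surface TIMP-1 quantified by ELISA. Bidirectional curve fitting against DMSO baseline; cytotoxicity tracked in parallel cultures by SRB total-protein staining.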

C1=CCCC=CCCC=CCC1
outcome [1]: inactive | outcome [2]: inactive | outcome [3]: inactive | outcome [4]: inactive | outcome [5]: inactive | outcome [6]: inactive | outcome [7]: inactive | outcome [8]: inactive | outcome [9]: inactive | outcome [10]: inactive | outcome [11]: inactive | outcome [12]: inactive | outcome [13]: inactive | outcome [14]: inactive | outcome [15]: inactive | outcome [16]: inactive | outcome [17]: inactive | outcome [18]: inactive | outcome [19]: inactive | outcome [20]: inactive

CC(=O)OC[C@H]1O[C@@](COC(C)=O)(O[C@H]2O[C@H](COC(C)=O)[C@@H](OC(C)=O)[C@H](OC(C)=O)[C@H]2OC(C)=O)[C@@H](OC(C)=O)[C@@H]1OC(C)=O
outcome [1]: inactive | outcome [2]: inactive | outcome [3]: inactive | outcome [4]: inactive | outcome [5]: inactive | outcome [6]: inactive | outcome [7]: inactive | outcome [8]: inactive | outcome [9]: inactive | outcome [10]: inactive | outcome [11]: inactive | outcome [12]: inactive | outcome [13]: inactive | outcome [14]: inactive | outcome [15]: inactive | outcome [16]: inactive | outcome [17]: inactive | outcome [18]: inactive | outcome [19]: inactive | outcome [20]: inactive

On1ccccc1=S
AC50 [1]: 27700 nM (active) | AC50 [2]: 33700 nM (active) | AC50 [3]: 11700 nM (active) | AC50 [4]: 32100 nM (active) | AC50 [5]: 6450 nM (active) | outcome [6]: inactive | outcome [7]: inactive | AC50 [8]: 26800 nM (active) | AC50 [9]: 878 nM (active) | outcome [10]: inactive | AC50 [11]: 422 nM (active) | AC50 [12]: 25600 nM (active) | outcome [13]: inactive | AC50 [14]: 1410 nM (active) | outcome [15]: inactive | AC50 [16]: 791 nM (active) | AC50 [17]: 148 nM (active) | AC50 [18]: 892 nM (active) | AC50 [19]: 1740 nM (active) | AC50 [20]: 1400 nM (active)

Cn1c(=O)cc(Oc2ccc(F)cc2F)c2cnc(NCC(C)(C)O)nc21
AC50 [1]: 1420 nM (active) | outcome [2]: inactive | outcome [3]: inactive | outcome [4]: inactive | outcome [5]: inactive | outcome [6]: inactive | AC50 [7]: 3970 nM (active) | outcome [8]: inactive | outcome [9]: inactive | outcome [10]: inactive | AC50 [11]: 1150 nM (active) | outcome [12]: inactive | outcome [13]: inactive | outcome [14]: inactive | outcome [15]: inactive | outcome [16]: inactive | outcome [17]: inactive | AC50 [18]: 691 nM (active) | outcome [19]: inactive | outcome [20]: inactive

Cc1ccc(O)cc1
outcome [1]: inactive | outcome [2]: inactive | outcome [3]: inactive | outcome [4]: inactive | outcome [5]: inactive | outcome [6]: inactive | outcome [7]: inactive | outcome [8]: inactive | outcome [9]: inactive | outcome [10]: inactive | outcome [11]: inactive | AC50 [12]: 4240 nM (active) | outcome [13]: inactive | outcome [14]: inactive | outcome [15]: inactive | outcome [16]: inactive | outcome [17]: inactive | outcome [18]: inactive | outcome [19]: inactive | outcome [20]: inactive

CC(=O)c1ccc2c(c1)[C@H](NC(=O)c1ccc(F)cc1)[C@@H](O)C(C)(C)O2
outcome [1]: inactive | outcome [2]: inactive | outcome [3]: inactive | outcome [4]: inactive | outcome [5]: inactive | outcome [6]: inactive | outcome [7]: inactive | outcome [8]: inactive | outcome [9]: inactive | outcome [10]: inactive | outcome [11]: inactive | outcome [12]: inactive | outcome [13]: inactive | outcome [14]: inactive | outcome [15]: inactive | outcome [16]: inactive | outcome [17]: inactive | outcome [18]: inactive | outcome [19]: inactive | outcome [20]: inactive

Cc1ccc(S(=O)(=O)O)cc1C
outcome [1]: inactive | outcome [2]: inactive | outcome [3]: inactive | outcome [4]: inactive | outcome [5]: inactive | outcome [6]: inactive | outcome [7]: inactive | outcome [8]: inactive | outcome [9]: inactive | outcome [10]: inactive | outcome [11]: inactive | outcome [12]: inactive | outcome [13]: inactive | outcome [14]: inactive | outcome [15]: inactive | outcome [16]: inactive | outcome [17]: inactive | outcome [18]: inactive | outcome [19]: inactive | outcome [20]: inactive

CC(C)(O)c1coc(S(=O)(=O)NC(=O)Nc2c3c(cc4c2CCC4)CCC3)c1
outcome [1]: inactive | outcome [2]: inactive | outcome [3]: inactive | outcome [4]: inactive | outcome [5]: inactive | outcome [6]: inactive | outcome [7]: inactive | outcome [8]: inactive | outcome [9]: inactive | outcome [10]: inactive | outcome [11]: inactive | outcome [12]: inactive | outcome [13]: inactive | outcome [14]: inactive | outcome [15]: inactive | outcome [16]: inactive | outcome [17]: inactive | outcome [18]: inactive | outcome [19]: inactive | outcome [20]: inactive

Nc1ccc(Nc2ccccc2)cc1
outcome [1]: inactive | outcome [2]: inactive | outcome [3]: inactive | outcome [4]: inactive | AC50 [5]: 20000 nM (active) | outcome [6]: inactive | outcome [7]: inactive | outcome [8]: inactive | AC50 [9]: 3230 nM (active) | outcome [10]: inactive | outcome [11]: inactive | AC50 [12]: 2330 nM (active) | outcome [13]: inactive | outcome [14]: inactive | outcome [15]: inactive | outcome [16]: inactive | AC50 [17]: 7370 nM (active) | outcome [18]: inactive | outcome [19]: inactive | outcome [20]: inactive
